# Experimental data reported in PubChem BioAssay (NCATS).
# Several values for one entry are separate records, joined by “and”; a condition that tells them apart may be missing. Identical values can stand only once. Results filed as inconclusive are left out. Activity calls are given as the source filed them. Unless noted, calls follow the shape of the dose curve; as a rule, active = well fitted curve in the direction sought with a large enough effect; inconclusive = small, poorly fitted or top-dose-only effect, or another doubt; inactive = no such curve, though single readings can be large; an effect the other way counts as inactive or inconclusive. Where a SMILES comes first, the peptide text is derived from it. The star is where a group is joined. Cbz = O=C(OCc1ccccc1)*; CH2Cl = ClC*
# Columns and labels:
# [1] = target: Cytochrome P450 2C9 (Homo sapiens) (UniProt P11712); test: Cytochrome P450 family 2 subfamily C member 9 (CYP2C9) small molecule antagonists: luciferase biochemical (cell-free) qHTS assay (AID 1645842; active = well fitted curve in the direction sought with a large enough effect in the repeat runs; an effect the other way counts as inactive or inconclusive; also: nearly all actives have a fitted effect of over 55% in size; also: potency is read from the fitted curve at half-maximal effect)
# Procedure, shortened: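 Luminescence, after 20 min with luciferin detection reagent, reflected CYP2C9 turnover during a 1 h NADPH-driven reaction at 37C. Enzyme-substrate mix contained 0.4% bovine serum albumin and was preincubated with compound 10 min at room temperature.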
# [2] = Primary qHTS for inhibitors of nuclear receptor binding SET domain protein 2 (NSD2) in an isogenic RCH-ACV NSD2 p.E1099K mutant (9B) (AID 1645876); also: nearly all actives have a fitted effect of over 70% in size; also: potency is read from the fitted curve at half-maximal effect
# [3] = Primary qHTS for inhibitors of nuclear receptor binding SET domain protein 2 (NSD2) in an RCH-ACV wild type WT cells (2C) (AID 1645877); also: nearly all actives have a fitted effect of over 70% in size; also: potency is read from the fitted curve at half-maximal effect
# [4] = target: Cytochrome P450 2D6 (Homo sapiens) (UniProt P10635); test: Cytochrome P450 family 2 subfamily D member 6 (CYP2D6) small molecule antagonists: luciferase biochemical (cell-free) qHTS assay (AID 1645840; active = well fitted curve in the direction sought with a large enough effect in the repeat runs; an effect the other way counts as inactive or inconclusive; also: nearly all actives have a fitted effect of over 55% in size; also: potency is read from the fitted curve at half-maximal effect)
# Procedure, shortened: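 P450-Glo luminescent screen: recombinant CYP2D6 enzyme–proluciferin substrate mix preincubated with compound 10 min at room temperature, then NADPH regeneration added for 1 h at room temperature. Detection reagent added for 20 min; luciferin light read as relative luminescence units.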
# [5] = target: N-terminal Xaa-Pro-Lys N-methyltransferase 1 (Homo sapiens) (UniProt Q9BV86); test: Confirmatory qHTS for Inhibitors of N-terminal methyltransferase 1 (NTMT1): MTaseGlo Assay (AID 1645874);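 also: luminescence from SAH made as NTMT1 methylates SPKRIA peptide using SAM; series mostly up to about 100 µM; nearly all actives have a fitted effect of over 65% in size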
# Procedure, shortened: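 Preincubation of NTMT1 (125 nM) plus SAM (100 uM) with test compounds lasted 15 min; methylation of 1 uM SPKRIA then proceeded 30 min in the dark at room temperature. Luciferase signal reported SAH produced.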
# Cytochrome P450 2C9 (Homo sapiens), sequence (P11712 whole entry, looked up): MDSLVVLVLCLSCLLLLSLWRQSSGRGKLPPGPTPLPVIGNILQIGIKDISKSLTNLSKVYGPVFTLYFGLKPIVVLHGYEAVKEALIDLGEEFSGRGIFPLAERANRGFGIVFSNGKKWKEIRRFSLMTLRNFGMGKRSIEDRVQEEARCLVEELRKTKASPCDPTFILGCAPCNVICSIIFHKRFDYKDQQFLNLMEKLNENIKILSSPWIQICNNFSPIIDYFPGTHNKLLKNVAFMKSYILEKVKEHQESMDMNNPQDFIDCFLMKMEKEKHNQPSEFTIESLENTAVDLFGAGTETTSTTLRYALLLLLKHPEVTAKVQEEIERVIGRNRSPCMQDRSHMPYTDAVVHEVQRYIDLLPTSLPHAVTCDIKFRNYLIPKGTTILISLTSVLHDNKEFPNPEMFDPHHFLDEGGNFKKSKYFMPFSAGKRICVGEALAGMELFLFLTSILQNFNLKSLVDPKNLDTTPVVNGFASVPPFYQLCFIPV
# Cytochrome P450 2D6 (Homo sapiens), sequence (P10635 whole entry, looked up): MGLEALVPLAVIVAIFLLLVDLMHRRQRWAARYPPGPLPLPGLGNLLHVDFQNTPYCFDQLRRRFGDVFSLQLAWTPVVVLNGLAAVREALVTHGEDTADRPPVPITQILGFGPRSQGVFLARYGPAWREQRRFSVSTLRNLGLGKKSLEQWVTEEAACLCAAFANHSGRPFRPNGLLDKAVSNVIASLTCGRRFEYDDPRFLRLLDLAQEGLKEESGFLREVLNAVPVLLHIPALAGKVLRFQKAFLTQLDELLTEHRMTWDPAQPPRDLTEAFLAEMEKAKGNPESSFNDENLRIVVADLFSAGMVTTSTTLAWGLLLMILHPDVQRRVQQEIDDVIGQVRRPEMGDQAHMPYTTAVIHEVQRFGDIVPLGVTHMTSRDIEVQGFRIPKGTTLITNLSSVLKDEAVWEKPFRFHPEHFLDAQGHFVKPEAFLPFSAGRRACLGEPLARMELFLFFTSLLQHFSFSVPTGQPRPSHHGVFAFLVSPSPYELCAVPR
# N-terminal Xaa-Pro-Lys N-methyltransferase 1 (Homo sapiens), sequence (Q9BV86 whole entry, looked up): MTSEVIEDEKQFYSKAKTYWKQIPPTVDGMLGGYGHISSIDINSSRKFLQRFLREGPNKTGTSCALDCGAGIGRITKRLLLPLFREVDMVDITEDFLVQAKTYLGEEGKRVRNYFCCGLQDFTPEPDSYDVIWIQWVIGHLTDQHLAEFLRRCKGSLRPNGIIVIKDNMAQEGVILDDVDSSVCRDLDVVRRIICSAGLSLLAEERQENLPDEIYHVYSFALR
structure (smiles),measurement,setting,value
C=CC(=O)Nc1cccc(Nc2nc(Nc3ccc(OCCOC)cc3)ncc2F)c1,Potency,[1],3.38 µM (active)
same,Potency,[2],3.72 µM (active)
same,Potency,[3],3.72 µM (active)
CNS(=O)(=O)c1ccccc1Nc1nc(Nc2ccc(N3CCN(C)CC3)cc2OC)ncc1Br,Potency,[1],inactive
same,Potency,[2],0.649 µM (active)
same,Potency,[3],0.728 µM (active)
NC(=O)c1cnc(N[C@@H]2CCCC[C@H]2N)nc1Nc1cccc(-n2nccn2)c1,Potency,[4],19 µM (active)
same,Potency,[2],0.649 µM (active)
same,Potency,[3],0.459 µM (active)
CCOC(=O)c1ccc(OCCC2CCN(c3ccc(C)nn3)CC2)cc1,Potency,[1],19 µM (active)
same,Potency,[2],inactive
same,Potency,[3],inactive
CCOc1cc(C(C)(C)C)ccc1C1=N[C@@](C)(c2ccc(Cl)cc2)[C@@](C)(c2ccc(Cl)cc2)N1C(=O)N1CCN(CC(=O)N2CCOCC2)CC1,Potency,[1],21.3 µM (active)
same,Potency,[2],1.03 µM (active)
same,Potency,[3],1.03 µM (active)
CN(C)CCOc1cc(NS(=O)(=O)c2c(Cl)cc(C(F)(F)F)cc2Cl)ccc1Cl,Potency,[4],16.9 µM (active)
same,Potency,[1],8.49 µM (active)
C=CC(=O)N1CCCC(n2nc(-c3ccc(Oc4ccccc4)cc3)c3c(N)ncnc32)C1 (stereo not drawn),Potency,[4],19 µM (active)
same,Potency,[1],3.79 µM (active)
NS(=O)(=O)c1ccc(N2N=C(c3ccccc3)CC2c2ccccc2)cc1 (stereo not drawn),Potency,[1],10.7 µM (active)
CN[C@@H]1CCc2[nH]c3ccc(C(N)=O)cc3c2C1,Potency,[4],inactive
same,Potency,[1],inactive
CC1(S(=O)(=O)O)CC(=O)c2ccccc2C1=O (stereo not drawn),Potency,[4],8.49 µM (active)
same,Potency,[1],16.9 µM (active)
CC(C)(C)c1ccc(NC(=O)N2CCN(c3ncccc3Cl)CC2)cc1,Potency,[1],6.01 µM (active)
O=C(OCCO)c1ccccc1O,Potency,[4],inactive
same,Potency,[1],inactive
O=C([C@@H]1CCCN(c2ccc3[nH]c(C4(n5cc(Cl)cn5)CC4)nc3n2)C1)N1CCCC1,Potency,[5],inactive
same,Potency,[3],inactive
Cn1c(SCC(=O)N2CCC[C@H]2C(=O)Nc2ccccc2-c2ccccc2)nc2ccccc21,Potency,[4],16.9 µM (active)
same,Potency,[3],inactive
N#C/C(=C1\Nc2ccccc2S1)c1ccnc(NCCc2cccnc2)n1,Potency,[4],8.49 µM (active)
same,Potency,[1],0.239 µM (active)
CCS(=O)c1nc(-c2cccc(OCc3ccccc3)c2)cc(C(F)(F)F)n1 (stereo not drawn),Potency,[1],10.7 µM (active)
same,Potency,[2],5.15 µM (active)
same,Potency,[3],3.25 µM (active)
C=C1C(=O)O[C@H]2C3=C(C)CCC[C@]3(C)C(=O)C[C@@H]12,Potency,[2],1.83 µM (active)
same,Potency,[3],1.29 µM (active)
CN(C)CC1CCn2c(c(C3=C(c4cn(C)c5ccccc45)C(=O)NC3=O)c3ccccc32)C1 (stereo not drawn),Potency,[2],7.28 µM (active)
same,Potency,[3],5.15 µM (active)
C=C1CC(=O)C2OC2(C)CC2OC(=O)C(=C)C2C(O)C1OC(=O)/C(C)=C\C (stereo not drawn),Potency,[2],3.19 µM (active)
same,Potency,[3],2.01 µM (active)
C=C1CC2OC(=O)C(=C)C2C(OC(=O)/C(C)=C\C)CC2(C)OC1=CC2=O (stereo not drawn),Potency,[2],2.01 µM (active)
same,Potency,[3],1.01 µM (active)
CC[C@H](C)/C=C(C)/C=C/C1=CC2=C(Cl)C(=O)[C@](C)(O)[C@H](OC(C)=O)[C@H]2CO1,Potency,[3],10.1 µM (active)
O=C(NO)c1cnc(N2CCN(S(=O)(=O)c3ccc4ccccc4c3)CC2)nc1,Potency,[2],0.252 µM (active)
same,Potency,[3],0.252 µM (active)
C=C1C(=O)OC2C(OC(=O)C=C(C)C)C(C)=C3C(=O)C=C(C)C3C(O)C12 (stereo not drawn),Potency,[2],10.1 µM (active)
same,Potency,[3],3.19 µM (active)
Cc1sc2c(c1C)C(c1ccc(Cl)cc1)=N[C@@H](CC(=O)Nc1ccc(OCCOCCOCCOCCNc3cccc4c3C(=O)N(C3CCC(=O)NC3=O)C4=O)cc1)c1nnc(C)n1-2 (stereo partly drawn),Potency,[2],4 nM (active) and 10.5 nM (active)
same,Potency,[3],3.2 nM (active) and 14.8 nM (active)
CC(C)C[C@H](NC(=O)CNC(=O)OCc1ccccc1)C(=O)N[C@@H](Cc1ccccc1)C(=O)CCl (Cbz-Gly-Leu-Phe-CH2Cl),Potency,[2],7.28 µM (active)
C=C1C(=O)OC2C1CCC1(C)C(O)CCC(=C)C21 (stereo not drawn),Potency,[2],18.3 µM (active)
same,Potency,[3],16.3 µM (active)
C=C(C)C(=O)OC1CC(CO)CCC/C(CO)=C/C2OC(=O)C(=C)C21 (stereo not drawn),Potency,[2],2.53 µM (active)
same,Potency,[3],2.01 µM (active)
CC(C)C[C@@H]1NC(=O)[C@@H]2C[C@@]34C[C@@H]5[C@@]6(C)CCCC(C)(C)C6CC[C@@]5(C)N(c5ccccc53)[C@H]4N2C1=O (stereo partly drawn),Potency,[2],3.55 µM (active)
same,Potency,[3],3.99 µM (active)
